Screening results deposited in PubChem BioAssay by National Center for Advancing Translational Sciences (NCATS).
WRN helicase inh – WRN helicase (human) inhibition; AID 651768; WRN helicase unwinding, fluorescent forked duplex, kinetic; Potency, µM (highest dose often 114 µM), without a hit: at the top dose activity change, negative = inhibition, usual class: inhibitors; actives 0.46% (n = 360,000); Q14191; further: potency means the concentration at half of the fitted maximal effect; on the % scale 0 is the no-effect control and ±100 the full control effect; nearly all actives have a fitted effect of over 55% in size
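WRN at 20 nM final preincubated with compound 15 min at room temperature; reaction started with 100 nM fluorophore/quencher forked duplex oligonucleotide and 2 mM ATP final. Unwinding followed kinetically by red fluorescence (ex 525, em 598 nm).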
Pin1 inhibitor – blocks the human prolyl isomerase Pin1; Q13526; Pin1 FP peptide displacement, HiFluor488, 10 min; Potency, µM (titrated, usually from 115 µM), for inactives: at the top dose activity, negative = inhibition, usual class: inhibitors; actives 0.009% (n = 390,000); AID 504891; active means well fitted inhibition curve with a large enough effect in the polarisation, with a control signal flat, not every such curve was filed as active; inconclusive means small, poorly fitted or top-dose-only effect, or effect the other way, or a change in a side signal; inactive means no such curve, though single readings can be large or run the other way; the % refers to the polarisation; further: potency means the concentration at half of the fitted maximal effect; on the % scale 0 is the no-effect control and ±100 the full control effect
Target sequence (Q13526 whole entry, looked up): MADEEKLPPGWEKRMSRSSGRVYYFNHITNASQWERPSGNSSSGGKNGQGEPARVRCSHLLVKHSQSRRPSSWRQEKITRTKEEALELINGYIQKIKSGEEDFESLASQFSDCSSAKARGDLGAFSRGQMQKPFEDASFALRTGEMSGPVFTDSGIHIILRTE
Glioma ERSR ind – ER stress response induction in glioma; U87-MG GRP78 promoter luciferase reporter, 16 h; Potency, µM, for inactives: top-dose activation, actives largely listed as activators; actives 0.02% (n = 420,000); further: potency means the concentration at half of the fitted maximal effect; series mostly up to about 76 µM; % of control where 0% means no effect; nearly all actives have a fitted effect of over 35% in size
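Stably transfected U87-MG glioma cells carrying a GRP78-based luciferase sensor; 16 h compound incubation. Luminescence end-point read 10 min after Bright-Glo addition at room temperature.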
Tb PGK inh – blocks T. brucei phosphoglycerate kinase; P07378; PGK/GAPDH coupled, Kinase-Glo luminescence, 60 min; Potency, µM (titrated, usually from 57.5 µM), inactives show at the top dose activity change, negative = inhibition, most hits filed as inhibitors; actives 0.043% (n = 380,000); further: potency means the concentration at half of the fitted maximal effect; on the % scale 0 is the no-effect control and ±100 the full control effect; nearly all actives have a fitted effect of over 60% in size
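Recombinant glycosomal PGK reaction used 1,3-bisphosphoglycerate generated in-well by GAPDH (100nM final) in 100mM TEA pH 7.6, 5mM MgCl2, 0.01% Tween-20. After 60 minutes at room temperature, ATP was read by Kinase-Glo Plus luminescence end-point.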
FEN1 inhibitor – human FEN1 inhibition. Recombinant FEN1 flap cleavage, fluorescence, 15 min. Potency, µM (highest dose often 114 µM), for the others: at the highest dose activity change, negative = inhibition, hits mostly inhibitors. actives 0.35% (n = 390,000). P39748. AID 588795; further: potency means the concentration at half of the fitted maximal effect; on the % scale 0 is the no-effect control and ±100 the full control effect; nearly all actives have a fitted effect of over 65% in size
Target sequence (P39748 whole entry, looked up): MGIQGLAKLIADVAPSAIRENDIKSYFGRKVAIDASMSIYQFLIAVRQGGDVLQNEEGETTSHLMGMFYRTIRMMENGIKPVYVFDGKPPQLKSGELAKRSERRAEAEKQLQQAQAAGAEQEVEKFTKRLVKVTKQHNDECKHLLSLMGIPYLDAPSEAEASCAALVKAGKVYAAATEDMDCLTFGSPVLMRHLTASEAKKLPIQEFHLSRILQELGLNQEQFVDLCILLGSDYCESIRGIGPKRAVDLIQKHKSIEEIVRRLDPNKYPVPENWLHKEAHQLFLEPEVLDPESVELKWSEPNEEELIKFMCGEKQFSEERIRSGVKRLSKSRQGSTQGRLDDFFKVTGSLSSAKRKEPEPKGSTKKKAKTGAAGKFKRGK
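Potency values derive from four-parameter Hill fits of normalized qHTS data. The reaction used 10 nM FEN1 preincubated 15 min at room temperature with compound, then 50 nM DNA substrate, read at 0 and 15 min.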
PI5P4Ka inh – blocks human PI5P4K alpha kinase activity; PI5P4Kalpha enzyme, ADP-Glo luminescence, 60 min; stronger effect = lower value; max response, %; actives 1.2% (n = 330,000); active means max response of -50% or lower; inconclusive means between -30% and -50%; inactive means -30% or higher; further: value at the top dose of about 77 µM; on the % scale 0 is the no-effect control and ±100 the full control effect
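Human PI5P4Kalpha with substrate in 0.038 M HEPES pH 7.4, 0.28 mM EGTA, 0.1% CHAPS, 5% DMSO; reaction started with 5 microM ATP (final), 60 min at room temperature. ADP formed read by ADP-Glo luminescence.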
Numbers without * were called inactive; i = inactive; ? = inconclusive; · = no result given; [ ] = another dose, or the depositor's remark. Shown are actives, neighbours in structure and some others; about 1.3% of the full set was active somewhere. Unless noted, the call rests on the fitted dose curve; in most records, active means well fitted curve in the direction sought with a large enough effect; inconclusive means small, poorly fitted or top-dose-only effect, or another doubt; inactive means no such curve, though single readings can be large; an effect the other way counts as inactive or inconclusive.

SMILES	WRN helicase inh	Pin1 inhibitor	Glioma ERSR ind	Tb PGK inh	FEN1 inhibitor	PI5P4Ka inh
O=C1c2ccccc2C(=O)N1CCSc1n[nH]c(=S)s1	-21%	-1%	-4%	2%	5%	-77*
CCc1cc2c(s1)c1cnn(Cc3ccccc3F)c(=O)c1n2C	·	0%	·	·	·	·
CCCCOC(=O)CSc1nnc(-c2cc(OC)c(OC)c(OC)c2)o1	1%	-4%	13µM*	-4%	-3%	·
CCCCn1c(=O)[nH]c(=O)c2c1nc(-c1ccc3ccccc3c1)n2CC	-3%	3%	-3%	-5%	13%	3
COc1cc(C(=O)OCC(=O)NC2CCS(=O)(=O)C2)c([N+](=O)[O-])cc1OC (stereo not given)	1%	9%	2%	-7%	-1%	-9
N#Cc1c(=O)c2nc(NCCCO)ncc2n2c(=O)c3ccccc3[nH]c12	?	0%	1%	-7%	?	-65*
O=Cc1ccc2oc3nc4n(c(=O)c3c(=O)c2c1)CCCS4	20µM*	?	-2%	?	50µM*	-73*
COc1ccc(-c2ccc(C(=O)NCC3Cc4cccc(-c5nc(C)cnc5C)c4O3)o2)cc1 (stereo not given)	·	·	1%	·	·	·
COc1ccc(C2Nc3ccccc3C(=O)N2Cc2cccc(C(F)(F)F)c2)cc1COc1ccc(NC(C)=O)cc1 (stereo not given)	·	0%	·	·	·	·
CC1CN(Cc2cccn2-c2cccnc2)Cc2cc(Cl)ccc2O1 (stereo not given)	·	·	-4%	·	·	·
CC(=O)c1cnc2c(-c3ccc(Cl)cc3)cnn2c1C	14%	-1%	6%	1%	-1%	10
Cc1cccc(OCCC(=O)NO)c1	·	·	·	·	31%	·
Brc1cccc[n+]1CCCC[n+]1ccccc1Br	·	·	-3%	·	79µM*	·
CC(=NO)c1ccc2c(c1)Cc1cc([N+](=O)[O-])ccc1-2	-26%	?	5%	11%	-21%	-70*
O=C1c2c([N+](=O)[O-])cc([N+](=O)[O-])cc2S(=O)N1Cc1ccccc1 (stereo not given)	-27%	-11%	-5%	-1%	-16%	-60*
COc1cc(/C=C(\C#N)C(=O)c2c[nH]c3ccccc23)cc(OC)c1O	?	?	-1%	-7%	?	-75*
Cc1ccc(NC(=O)c2cc(N3C(=O)C=CC3=O)ccc2Cl)cc1C	?	6%	-4%	-2%	5%	-76*
C1=Cc2ccccc2/C1=C\c1cccc(/C=C2\C=Cc3ccccc32)c1	·	·	-8%	·	35µM*	·
Cc1cnc(-n2ncc(C(=O)N(CCO)C(C)C)c2-c2cccs2)nc1-c1ccc(F)cc1	·	·	2%	·	·	·
Cc1ccc(Cl)c2c1=NC(=O)C=2c1[nH]c(=S)[nH]c1O	-3%	2%	-3%	i	-14%	-75*
C=C(C)C(=O)Nc1cccc(C2=NOC3(C2)C[C@@H](C(N)=O)N(C(=O)c2cc([N+](=O)[O-])cc([N+](=O)[O-])c2)C3)c1 (stereo not given in full)	-21%	-1%	-3%	18µM*	13%	-15
CCc1ccc(NC(=O)C(C)Sc2nc(-c3ccco3)c(C#N)c(=O)[nH]2)cc1 (stereo not given)	?	-19%	1%	-14%	-20%	-57*
Cc1ccc(C(c2ccc(C)o2)c2cccc([N+](=O)[O-])c2O)o1	?	-18%	-2%	-9%	-19%	-56*
COc1cccc(CNC(=O)c2c(OC)cc(=O)n3c2CCN(C(=O)c2cc(F)cc(F)c2)CC3)c1	·	·	-5%	·	·	·
CCOc1ccccc1NC(=O)C(=O)c1cc(C)n(-c2ccc(F)cc2)c1C	·	19%	-2%	i	8%	·
CCn1cc(C(=O)N2CCN(c3ccc([N+](=O)[O-])cc3)CC2)c(=O)c2ccc(C)nc21	1%	4%	-2%	-12%	-5%	-1
COc1ccc(C=NNc2ccc(S(=O)(=O)Nc3ccccc3C(=O)O)cc2[N+](=O)[O-])c(OC)c1	?	·	3%	?	22µM*	-70*
